Screens deposited in PubChem BioAssay by Sanford-Burnham Center for Chemical Genomics.
Rows were chosen to be rich in hits. Some 4% of all compounds tested hit in one or more screens of this group.
HIF-2a block – HIF-2a inhibition; 786-0 RCC cells HIF-2a reporter, luciferase luminescence, overnight; inhibition, % at 18.8 µM; actives 0.72% (n = 360,000); AID 624352;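 active means inhibition of the luminescence signal of 40% or more relative to plate controls, in a single-dose primary screen at 18.75 µM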
TROY signal inh – TROY signaling inhibition; inhibition, % at 10 µM; Q293 LMP1-TROYcd NF-kB luciferase reporter, 4 h; actives 0.98% (n = 360,000);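 active means compounds whose plate-normalised and pattern-corrected inhibition of the luciferase reporter signal at the single screening dose is 50% or more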
TWEAK Fn14 block – blocks TWEAK-Fn14 interaction in a reporter cell assay; actives 2% (n = 360,000); AID 1159606; inhibition, % at 10 µM; TWEAK-stimulated Fn14 reporter cells, luciferase luminescence, 8 h; in the data active means inhibition above about 50%
CF NFkB block – cystic fibrosis NF-kB activation inhibition. KKLEB NF-kB-GFP reporter, PAF-induced, GFP fluorescence overnight. inhibition, % at 5 µM. actives 0.86% (n = 360,000);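 active means at least 50% inhibition at 5 µM, scaled per plate between neutral and stimulator controls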;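 further: PAF is a Pseudomonas aeruginosa culture filtrate used as stimulus; plate controls were PAF-stimulated DMSO wells for no effect and unstimulated DMSO wells for full effect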
Peg3 prom inh – inhibitors of Peg3 promoter | HeLa PEG-Prom luciferase reporter, luminescence, overnight | inhibition, % at 20 µM | actives 1.7% (n = 360,000) | AID 588405;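 active means inhibition of at least 50% at 20 µM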
KKLEB tox – CF airway cell cytotoxicity counter-screen | KKLEB CF airway cells viability, ATPlite luminescence, overnight; hits give low values; cells stimulated with P. aeruginosa culture filtrate | activity change (cytotoxicity), % at 5 µM | actives 0.36% (n = 360,000);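 active means corrected activity change at or below -50% at 5 µM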
Mdm2 MdmX conf – Mdm2/MdmX (human) interaction inhibition, confirmed; shares compounds with HIF-2a block; SaOS-2 split-luciferase Mdm2/MdmX complementation, luminescence; inhibition, % at 8 µM; actives 99% (n = 740); AID 504601;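 active means mean inhibition of the luminescence signal across two replicates at or above 26 percent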
Target sequence (O15151 whole entry, looked up): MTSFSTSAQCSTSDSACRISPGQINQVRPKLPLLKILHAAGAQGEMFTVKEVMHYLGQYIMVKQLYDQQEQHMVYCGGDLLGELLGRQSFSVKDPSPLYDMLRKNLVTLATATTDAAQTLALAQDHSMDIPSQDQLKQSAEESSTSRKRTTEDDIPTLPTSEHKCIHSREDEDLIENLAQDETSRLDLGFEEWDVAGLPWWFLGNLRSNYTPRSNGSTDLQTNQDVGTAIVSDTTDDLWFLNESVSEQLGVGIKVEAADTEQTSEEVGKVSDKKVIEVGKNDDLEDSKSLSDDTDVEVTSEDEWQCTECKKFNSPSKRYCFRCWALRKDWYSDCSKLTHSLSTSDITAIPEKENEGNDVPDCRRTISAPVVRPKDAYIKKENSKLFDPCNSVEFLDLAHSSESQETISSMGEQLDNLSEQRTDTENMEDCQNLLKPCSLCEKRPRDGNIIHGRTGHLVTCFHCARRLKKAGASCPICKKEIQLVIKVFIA
Target sequence (Q00987 whole entry, looked up): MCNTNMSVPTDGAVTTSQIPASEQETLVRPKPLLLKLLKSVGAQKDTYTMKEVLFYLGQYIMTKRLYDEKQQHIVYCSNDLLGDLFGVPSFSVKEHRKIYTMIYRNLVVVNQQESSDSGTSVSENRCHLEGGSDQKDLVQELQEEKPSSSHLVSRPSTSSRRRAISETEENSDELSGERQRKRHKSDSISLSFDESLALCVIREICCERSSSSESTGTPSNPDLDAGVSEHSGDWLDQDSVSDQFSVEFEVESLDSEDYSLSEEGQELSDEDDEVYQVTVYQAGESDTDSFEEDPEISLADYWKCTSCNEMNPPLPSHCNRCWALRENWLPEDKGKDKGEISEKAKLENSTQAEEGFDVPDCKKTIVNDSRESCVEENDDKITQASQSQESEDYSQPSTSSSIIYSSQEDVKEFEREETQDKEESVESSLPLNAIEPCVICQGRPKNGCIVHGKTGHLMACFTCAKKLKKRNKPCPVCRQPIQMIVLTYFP
HIF-2a conf – HIF-2a inhibition, single concentration confirmation; shares compounds with HIF-2a block; 786-0 RCC cells, HIF-2a luciferase reporter luminescence, overnight; inhibition, % at 18.8 µM; actives 56% (n = 1,800);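 active means mean inhibition across four replicates of at least 40 percent at the single tested concentration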
HIF-1a counter – counter-screen for HIF-2a inhibitors: HIF-1a inhibition in MiaPaCa-2 cells. actives 72% (n = 1,800). shares compounds with HIF-2a block. AID 651589. MiaPaCa-2 HIF-1a luciferase reporter, desferoxamine, overnight. inhibition, % at 18.8 µM;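 active means mean inhibition of the reporter signal across four replicates at the single tested dose of 50% or more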
An asterisk follows results filed as active; . = not tested or not shown.

SMILES | HIF-2a block | TROY signal inh | TWEAK Fn14 block | CF NFkB block | Peg3 prom inh | KKLEB tox | HIF-2a conf | HIF-1a counter | others
COc1ccccc1-c1cc(C(F)(F)F)nc(S(=O)(=O)CCCC(=O)N2CCCCC2C)n1 (stereo not drawn) | 91* | 65* | 83* | 92* | 110* | -75* | 91* | 107*
CC(=O)c1cccc(Nc2ncnc3ccc(Br)cc23)c1 | 21 | 34 | 44 | 46 | 23 | -11 | . | .
CCC1CCCCN1CCCNC(=O)C1CCN(Cc2nc(-c3ccc(Cl)cc3)oc2C)CC1 (stereo not drawn) | 16 | -51 | -2 | 8 | 80* | -17 | . | . | Mdm2 MdmX conf=102*
O=C1Nc2cccnc2N(C(=O)CCl)c2ccccc21 | 42* | -4 | 30 | 6 | 63* | -1 | 9 | 5
CCCCc1c(O)nc(SCC(=O)c2ccccc2)n(-c2ccccc2C)c1=O | -9 | 2 | -23 | -4 | 3 | 8 | . | .
COc1ccc(-c2cc(-c3ccccc3)c(C#N)c(S(C)=O)n2)cc1 (stereo not drawn) | 76* | -20 | 12 | 13 | 114* | -28 | 31 | 98*
CCOC(=O)COc1ccc(S(=O)(=O)Nc2cccc(SC)c2)cc1 | 50* | 4 | 0 | 4 | 1 | -3 | 18 | -1
CC(C)Oc1ccc(S(=O)(=O)N2CCOCC2)cc1NC(=O)C1COc2ccccc2O1 (stereo not drawn) | 6 | -14 | 13 | 7 | 9 | -13 | . | .
CCC[C@@H](CNC)NC[C@H](Cc1ccccc1)NCCCCc1ccccc1 | -2 | -21 | -41 | 5 | 99* | -16 | . | . | Mdm2 MdmX conf=103*
O=C(Nc1ccc(N2CCN(c3ccc(C(F)(F)F)cn3)CC2)nc1)c1cccs1 | 10 | 17 | -13 | 15 | -2 | 3 | . | .
COc1ccc(C(=O)NCCNC(=O)c2ccc(OC)cc2)cc1 | 7 | 4 | -19 | 4 | -1 | 6 | . | .
COc1ccc(/C=C2\SC(=S)N(CCCC(=O)Nc3ccc(O)cc3)C2=O)cc1 | 45* | 17 | 6 | -24 | -42 | 5 | . | . | Mdm2 MdmX conf=103*
O=C(Nc1cccc(Cl)c1)Nc1nnc(-c2ccncc2)s1 | -14 | 50* | 76* | 73* | 29 | -58* | . | . | Mdm2 MdmX conf=102*
CN1C(=O)C(c2cn(C)c3ccccc23)(c2cn(C)c3ccccc23)c2cc(F)ccc21 | 17 | . | . | . | . | . | . | .
Cc1ccc(S(=O)(=O)Nc2cc(C)cc(CCNC=O)c2C)cc1 | 1 | 7 | 10 | -5 | -6 | 2 | . | .
CN(C)C(=O)c1ccc(NC(=O)CN2CCc3cc4c(cc3C2)OCCCO4)cc1 | 13 | -5 | -9 | -21 | -5 | -6 | . | .
C=CCOc1cccc(C(=O)/C=C2/C(=O)Nc3ccccc32)c1 | 59* | 29 | 30 | 86* | 85* | -52* | 59* | 105*
NC(=O)CC(NC(=O)c1ccccc1)c1ccc(NCCc2ccc(Cl)cc2)c([N+](=O)[O-])c1 (stereo not drawn) | 50* | 20 | -1 | 2 | 16 | -14 | -3 | 33
O=C(NCc1cccnc1)C1CCC(CNS(=O)(=O)c2ccc(Cl)cc2)CC1 (stereo not drawn) | 6 | 5 | 4 | -5 | 11 | 7 | . | .
CCN(CC)CCCNc1nc(CN2CCOCC2)nc2sc3c(c12)CCC3 | 10 | -9 | 6 | 19 | -10 | -5 | . | .
COc1cccc(C(Nc2ccccc2)c2ccc3ccc(C)nc3c2O)c1 (stereo not drawn) | -98 | . | . | . | . | . | . | .
Cc1ccc(Oc2ncc(CN3CC(C)OC(C)C3)s2)cc1 (stereo not drawn) | -12 | 5 | 5 | 2 | 1 | 6 | . | .
CC1CCCN(S(=O)(=O)c2ccc(C(=O)Nc3nnc(C4CC4)o3)cc2)C1 (stereo not drawn) | 23 | 6 | 5 | 26 | 18 | -11 | . | .
Cc1cc(C)c(C(CC(=O)c2cccs2)C(C#N)C#N)c(C)c1 (stereo not drawn) | 76* | -24 | 66* | 61* | -12 | -54* | -39 | 102*
CCOC(=O)c1ccc(Nc2nc(C(=O)OCC)nc3ccccc23)cc1 | -20 | 7 | 23 | 2 | 32 | -2 | . | .
SMILES | HIF-2a block | TROY signal inh | TWEAK Fn14 block | CF NFkB block | Peg3 prom inh | KKLEB tox | HIF-2a conf | HIF-1a counter | others
N#CC(c1cccc(Cl)c1)c1ccc2c(C(F)(F)F)cc(C(F)(F)F)nc2n1 (stereo not drawn) | 14 | 64* | 45 | 53* | 57* | -60* | . | . | Mdm2 MdmX conf=102*
Cc1cc(C)c(C#N)c(SCc2nnc(-c3ccccc3)o2)n1 | 67* | 90* | 100* | 8 | 38 | -18 | 76* | 82*
CCC(C)NC(=O)C1CCN(S(=O)(=O)c2ccc3[nH]c(=O)ccc3c2)CC1 (stereo not drawn) | 1 | 1 | -5 | 0 | 6 | 1 | . | .
Cc1c(CCC(=O)N[C@@H](C)C(=O)O)c(=O)oc2c(C)c3oc4c(c3cc12)CCCC4 | 50* | 0 | 24 | -3 | -36 | 2 | 60* | 36
COc1ccc(-n2nc(C#N)c(Cl)cc2=O)cc1 | 91* | 61* | 96* | 77* | 104* | -15 | . | . | Mdm2 MdmX conf=103*
Cc1nc(SC(C)C(=O)NCC2CCCO2)c2cc(-c3ccccc3)sc2n1 (stereo not drawn) | -188 | -34 | -30 | -24 | -122 | 3 | . | . | Mdm2 MdmX conf=101*
Cc1cc(C(=O)NC2CC2)c2ccccc2n1 | 23 | -7 | -2 | -4 | 1 | 2 | . | .
O=C(CCl)N(c1ccc(Cl)cc1)c1c[nH]c2ccccc12 | 95* | -78 | 67* | 84* | 103* | -89* | 96* | 107* | Mdm2 MdmX conf=103*
COc1ccc(Cn2c(=O)[nH]c3cc(C(=O)N4CCN(c5ccccc5F)CC4)ccc3c2=O)cc1 | 24 | 14 | -1 | 8 | 29 | -6 | . | .
Fc1ccccc1-c1csc(=Nc2cccnc2)n1CC1CCCO1 (stereo not drawn) | -27 | -8 | 17 | -19 | -4 | 11 | . | .
Nc1c(C(=O)N2CCOCC2)sc2nc3c(cc12)CCCC3 | 46* | 29 | 0 | 6 | 36 | -11 | 47* | 32
NC(=O)c1sc2nc3c(c(-c4cccs4)c2c1N)CCCCC3 | 34 | -6 | 76* | 91* | 14 | -51* | . | . | Mdm2 MdmX conf=95*
C=C1C(=O)[C@@]23[C@H](O)C[C@@H]4C(C)(C)CC[C@H](O)[C@@]4(C)[C@@H]2CC[C@@H]1[C@H]3O | 91* | 28 | 95* | 95* | 102* | -32 | 94* | 107*
COc1ccccc1OCCN1CSC(=S)N(C)C1 | 88* | 6 | -45 | 16 | 100* | -18 | 23 | 103*
O=C(NCCC1CCCCN1S(=O)(=O)c1ccc(F)cc1)C(=O)NCc1ccncc1 (stereo not drawn) | 43* | -4 | 0 | 16 | 23 | -12 | -3 | 31
COCCn1c(C)cc(C(=O)COc2cccnc2[N+](=O)[O-])c1C | 51* | -5 | -7 | -3 | 65* | 9 | 65* | 71*
